An excerpt weighted towards active compounds, which were near 6.5% of everything screened.
HCMV antiviral = inhibitors of human cytomegalovirus. HFF cells, HCMV-luciferase reporter, 72 h; active compounds read low. activity change, negative = inhibition, % at 57.5 µM. actives 4.5% (n = 410,000). AID 1259415; in the data active = activity change below about -60%; inconclusive = no clear call, values can overlap the other calls; inactive = above about -39%
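After 16 h attachment at 37C, HFF cells received test compound and HCMV-luciferase (1 PFU/cell); reporter luminescence read 72 h later, data normalized against buffer-only and known inhibitor Salinomycin.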
FMDV inh = antivirals against foot and mouth disease virus; actives 1.2% (n = 410,000); FMDV antiviral cell-based qHTS; Potency, µM (doses to about 57.9 µM), most hits filed as inhibitors; calls by dose curve; tested in HEK293T cells; also: read-out not given here; nearly all actives have a fitted effect of over 45% in size
Marburg entry inh = Marburg virus entry inhibition | Marburg virus pseudotyped entry inhibition, cell reporter | Potency, µM (series often up to 37.8 µM), hits mostly inhibitors | actives 1.8% (n = 300,000); calls by dose curve; tested in HEK293 cells
VACV mCherry inh = vaccinia inhibition (mCherry reporter); Vaccinia virus mCherry reporter infection, fluorescence; Potency, µM (highest dose often 36.5 µM), usual class: inhibitors; actives 0.63% (n = 310,000); AID 720579; calls by dose curve; tested in A549 cells; also: nearly all actives have a fitted effect of over 35% in size
LASV entry inh = blocks Lassa virus binding to or entry into cells. Lassa virus pseudotype entry inhibition, cell reporter. Potency, µM (titrated, usually from 37.9 µM), usual class: inhibitors. actives 1.2% (n = 300,000); calls by dose curve; tested in HEK293 cells; also: nearly all actives have a fitted effect of over 50% in size
Vaccinia Venus = inhibitors of vaccinia virus (Venus reporter) | Vaccinia virus Venus reporter expression, fluorescence | Potency, µM (highest dose often 36.5 µM), usual class: inhibitors | actives 0.46% (n = 330,000); calls by dose curve; tested in A549 cells; also: nearly all actives have a fitted effect of over 30% in size
Hits are given with their value; - = inactive; ? = inconclusive; . = no result shown; ! = not active in a repeat; [ ] = remark or other dose.

SMILES	HCMV antiviral	FMDV inh	Marburg entry inh	VACV mCherry inh	LASV entry inh	Vaccinia Venus
OC(CNCC(c1ccc(Cl)cc1Cl)c1c[nH]c2ccccc12)c1ccccc1 (stereo unspecified)	-108	?	7.9µM	?	?	?
CCC(=O)N1CCc2cc(Br)cc(S(=O)(=O)N(CC)Cc3ccccc3)c21	-	-	-	-	-	-
O=C(Nc1cccc([N+](=O)[O-])c1)c1ccc2ccccc2c1O	-80.1	-	?	10µM	?	?
CCC(=O)N1CCN(c2ccc(NC(=O)COc3ccccc3Cl)cc2)CC1	?	32µM	?	.	?	.
Cc1ccc2c(c1)-c1onc(C(=O)N3CCN(c4ccc(Cl)cc4)CC3)c1CO2	-	-	.	-	?	-
Cc1ccc2sc(N(CCCN(C)C)C(=O)c3ccc(Br)s3)nc2c1C	-	-	15µM	?	?	-
O=C(Cc1ccccc1)CC(CC(=O)c1ccccc1)c1ccccc1 (stereo unspecified)	-	-	.	-	.	-
CC(C(=O)Nc1ccc([N+](=O)[O-])cc1)N1CCN(C/C=C/c2ccccc2)CC1 (stereo unspecified)	?	28µM	13µM	-	-	-
Clc1ccc2c(c1)C(N1CCNCC1)=Nc1ccccc1O2	-	-	10.3µM!	-	?	?
O=C(/C=C/c1cccnc1)c1ccc(O)cc1	-88	-	?	-	-	-
C=CCN1C(=O)S/C(=C/c2ccc(Sc3nc4ccccc4[nH]3)o2)C1=O	-92	28µM	?	?	20µM	-
Cc1cc(C)cc(NC(=O)CCCn2c(=O)c3cccn3c3ccccc32)c1	-	-	.	-	?	-
Cc1nn(C)cc1CN1CCOc2ccc(C(C)(O)COc3ccccc3)cc2C1 (stereo unspecified)	.	-	.	-	.	?
c1ccc2c(c1)nc(Nc1ccc3c(c1)OCO3)c1nnnn12	-78	-	-	.	-	-
CC(=O)c1c(C)n(CCc2ccc(Cl)cc2)c2ccc(O)cc12	-	-	-	-	-	-
COc1ccccc1NC(=O)c1ccccc1-c1nc(-c2ccccc2OC)no1	-	-	12µM	.	?	.
CNc1ccccc1C(=O)OC(C)C(=O)Nc1ccc(Cl)cn1 (stereo unspecified)	-98.2	-	-	?	-	10µM
O=C(Nc1cccc2ncccc12)c1cc([N+](=O)[O-])ccc1Cl	-87.9	?	-	-	-	-
CC(C)c1nc2oc3c(NCCO)ncnc3c2c2c1COC(C)(C)C2	-	-	.	.	.	.
CCCCOC(=O)c1c(C)oc2c1cc(NS(=O)(=O)c1cc(OC)ccc1OC)c1ccccc12	-	-	?	-	?	-
CCOC(=O)c1cnc2ccccc2c1Nc1ccc(N2CCOCC2)cc1	-	-	-	-	-	-
CCN(CC)c1cc(C)c2cc(NC(=O)c3cccc(OC)c3OC)ccc2n1	?	-	-	-	-	-
O=C(NCCSCc1ccco1)c1ccc(CN2CCOCC2)cc1	-	.	-	-	?	-
O=C(COC(=O)c1c2c(nc3ccccc13)/C(=C/c1ccco1)CC2)NC1CCCC1	-	-	?	?	12.6µM	-
Cc1cc(C(=O)O)c(C)n1-c1ccccc1	-	-	-	-	-	-
SMILES	HCMV antiviral	FMDV inh	Marburg entry inh	VACV mCherry inh	LASV entry inh	Vaccinia Venus
CCC(=O)Nc1ccc(N2CCOCC2)c(S(=O)(=O)Nc2ccc(OC)cc2)c1	-	-	-	-	-	-
Oc1ccc(Cl)cc1/C=C/c1ccc2cccc(O)c2n1	-	-	?	?	-	-
COC(=O)COc1ccc(C2Nc3c(Cl)ccc(C(=O)O)c3C3C=CCC32)cc1 (stereo unspecified)	-75	-	-	-	-	-
COc1ccc(C2CC(=O)CCN2S(=O)(=O)c2ccc(F)cc2)cc1 (stereo unspecified)	-	.	.	.	.	.
O=C(CCCCn1c(=O)c2ccccc2n(CC(=O)Nc2ccccc2)c1=O)NCc1ccccc1Cl	-	-	-	-	-	-
O=C(/C=C/c1ccc(Cl)cc1)c1ccc([N+](=O)[O-])o1	-77.6	?	.	8.91µM	.	10µM
CC(C)CC(N)c1csc(NC(=O)c2cc(C(C)(C)C)nn2Cc2ccccc2)n1 (stereo unspecified)	-96	?	.	11µM	.	13µM
Cc1ccc(CNc2ncnc3onc(-c4ccc(F)cc4)c23)cc1	-	-	.	-	?	-
Cc1c(C(=O)N2CCN(Cc3ccc4c(c3)OCO4)CC2)sc2ncnc(N3CCN(c4ccccc4F)CC3)c12	-76	28µM	.	.	.	.
CC(=O)c1c(C)[nH]c(C(=O)CN2CCN(S(=O)(=O)c3ccc(C(C)C)cc3)CC2)c1C	-	?	.	.	.	.
CCOc1ccccc1CNC(=O)c1cc2oc3ccccc3c2n1C	-85	-	?	.	?	.
S=C(NCc1ccccc1)NC1CCCc2ccccc21 (stereo unspecified)	-	-	?	-	-	-
Cc1nc(-n2[nH]c3c(c2=O)CCCC3)[nH]c(=O)c1Cc1ccccc1	-103	?	?	.	?	.
O=C(Nc1ccc2nc(SCCOc3ccccc3Cl)sc2c1)c1ccc2c(c1)OCO2	-	?	-	-	-	-
COc1ccc(-c2onc(C)c2C)cc1S(=O)(=O)NCc1ccc(C)o1	-71	-	.	-	?	-
FC(F)(F)c1cc(-c2ccccc2)nc(N2CCCCC2)n1	-	-	-	.	-	-
CCC1(C2CCN(Cc3ccc(C)s3)CC2)NC(=O)N(CC2COc3ccccc3O2)C1=O (stereo unspecified)	.	-	.	-	.	-
CCN(Cc1ccccc1)C(=O)CN1C(=O)COc2ccc(S(=O)(=O)N3CCCCCC3)cc21	-76.5	-	-	-	-	-
O=C(OC(C(=O)N1CCOCC1)c1ccccc1)c1c2c(nc3ccccc13)CCCC2 (stereo unspecified)	.	.	.	-	.	-
O=C(c1ccc2c(=O)n(Cc3ccc(Cl)cc3)c(=S)[nH]c2c1)N1CCOCC1	-65.0	?	-	-	?	-
Cc1ccc2c(C)c3ccc4ccccc4c3c[n+]2c1	-95	?	?	-	-	-
CC(=O)c1c(C)[nH]c(C(=O)CN2CCN(S(=O)(=O)c3ccccc3F)CC2)c1C	?	18µM	?	-	?	-
COc1ccc(CNC(=O)O[C@H]2CC[C@@]34CCCN3C(=O)CCC[C@H]4[C@H]2Cc2ccccc2)cc1	-	.	.	.	.	.
COc1ccc(CCNC(=O)c2ccc3c(c2)CCN3S(=O)(=O)c2ccc(Cl)cc2)cc1	-	-	?	-	?	-
O=C1OCCN/C1=C/C(=O)c1ccccc1	.	.	-	.	.	.
CCOC(=O)c1cc2c(=O)n3ccccc3nc2n(CCCOC)c1=NC(=O)c1c(-c2ccccc2Cl)noc1C	-	-	-	-	-	-
O=C(N/N=C\c1cn(-c2ccccc2)nc1-c1ccccc1)c1ccc(Br)o1	-	?	?	?	?	-
C=C1CC2(OC1=O)c1ccccc1CCc1ccccc12	-97.4	22.4µM	?	?	20µM	14.1µM
COc1cccc(N2CCN(C(=O)C3CCC(CNS(=O)(=O)c4ccc(Br)s4)CC3)CC2)c1 (stereo unspecified)	-	17.8µM	-	-	-	-
COc1ccc(C(=O)OCC(=O)NC(=O)NC2CCCC2)c(O)c1	-	-	-	-	-	-

From PubChem
